Measured values taken from PubChem BioAssay.
The source made the active and inactive calls. Unless noted, no rule for the calls is given here.

Columns and labels:
[1] = compounds binding Alexa647 anti-His antibody – biochemical, small-molecule microarray, 635 nm fluorescence, artefact control for SMM control protein annotation, primary screen (AID 1128); conditions: higher = more signal;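 also: score merges feature fluorescence with signal-to-noise for each printed compound spot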
[2] = tested on: Human papillomavirus type 1a E7 protein (residues 1-88); assay: HPV1a E7 small-molecule binders, primary screen, biochemical, small-molecule microarray, residues 1-88, 635 nm (AID 1129); conditions: small-molecule microarray binding, fluorescence 635 nm; higher = more signal
[3] = target: Focal adhesion kinase 1 (Homo sapiens) (UniProt Q05397); assay: PTK2 protein binding on printed compound slides – biochemical, small-molecule microarray, 635/667 nm fluorescence, BSA, DTT, primary screen (AID 1130); conditions: 635 nm fluorescence, higher = more signal;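 also: composite of spot emission at 667 nm and signal to noise over triplicate slides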
[4] = tested on: Fibrinogen (Alexa647-labelled); assay: Alexa647-fibrinogen binding to printed small molecules – biochemical, small-molecule microarray, 635/667 nm fluorescence, artefact control for SMM control-protein annotation, profiling panel (AID 1131); conditions: fibrinogen-A647 binding fluorescence, higher = more signal;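 also: z-score merges 667 nm fluorescence with per-spot signal-to-noise over triplicate slides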
[5] = target: Follistatin (Homo sapiens) (UniProt P19883); assay: FST protein binding to printed compounds – biochemical, small-molecule microarray, 635/667 nm fluorescence, primary screen (AID 1132); conditions: 635 nm fluorescence, higher = more signal
[6] = target: Fibroblast growth factor 2 (Homo sapiens) (UniProt P09038); assay: basic fibroblast growth factor binding to printed compounds – biochemical, small-molecule microarray, 635/667 nm fluorescence, primary screen (AID 1133); conditions: FGF2, fluorescence 635/667, higher = more signal
[7] = JC-1 mitochondrial potential readout, lung cancer cells – cell-based, A549, JC-1 fluorescence, basal, 24 h, 100 nL, profiling panel (AID 1138); conditions: higher = more signal;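 also: A549 lung adenocarcinoma cells under basal conditions with no added stimulus; test concentration not given here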
Lefty1 = Lefty1 protein binding to printed compounds – biochemical, small-molecule microarray, 635/667 nm fluorescence, primary screen (AID 1139); conditions: fluorescence 635/667, higher = more signal
[8] = tested on: wheat germ agglutinin (Triticum aestivum), Alexa647-labelled; assay: Alexa647-WGA lectin binding to printed small molecules – biochemical, small-molecule microarray, 635/667 nm fluorescence, artefact control for SMM control-protein annotation, profiling panel (AID 1140); conditions: WGA-A647 binding, 635 nm fluorescence, higher = more signal;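 also: score merges 667 nm feature emission with signal to noise over triplicate slides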
[9] = target: Luciferin 4-monooxygenase (Photinus pyralis) (UniProt P08659); assay: inhibition of purified Photinus pyralis luciferase – biochemical, luminescence, purified enzyme, 2006 set, primary screen (AID 1141); conditions: purified firefly luciferase, SteadyGlo luminescence, 30 min; higher = more signal, called active from +8 up or from −8 down;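 also: cell-free assay with purified firefly luciferase at 100 ng per well in PBS; test concentration not given here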
[10] = tested on: Wnt5a (protein binding on small-molecule microarray); assay: small molecules binding Wnt5a protein – biophysical, small-molecule microarray, 635/667 nm fluorescence, primary screen (AID 1142); conditions: 635 nm fluorescence, higher = more signal;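 also: fluorescence read at 667 nm with signal to noise per printed feature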
[11] = ATP-based viability of Huh7 replicon cells – cell-based, CellTiter-Glo luminescence, basal, 48 h, cytotoxicity control for HCV replication inhibitor project, primary screen (AID 1143); conditions: higher = more signal, called active from +8 up or from −8 down;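 also: Huh7 hepatoma cells carrying a hepatitis C replication reporter with no stimulus; test concentration not given here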
[12] = Pseudomonas biofilm growth suppression – PAO1 strain, BacTiter-Glo luminescence, LB-PBS, primary screen (AID 1144); conditions: P. aeruginosa PAO1 biofilm, 12 h, higher = more signal
[13] = basal CRE-LacZ reporter activity in PC12 – cell-based, unstimulated, primary screen (AID 1145); conditions: no forskolin, luminescence, 4.5 h, higher = more signal, called active from +8 up or from −8 down
[14] = forskolin-driven CRE-LacZ activity in PC12 – cell-based, CRE-LacZ reporter, forskolin-stimulated, primary screen (AID 1146); conditions: luminescence, 4.5 h, higher = more signal, called active from +8 up or from −8 down;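 also: PC12 cells with 6xCRE LacZ reporter stimulated by forskolin 10 µM; beta-galactosidase reporter signal reflecting CREB driven transcription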
[15] = target: Streptavidin (Streptomyces avidinii) (UniProt P22629); assay: compounds binding control protein streptavidin – biophysical, small-molecule microarray, 635/667 nm fluorescence, artefact control for SMM compound annotation, primary screen (AID 1147); conditions: higher = more signal;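 also: signal reflects streptavidin binding to arrayed compounds as a control protein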
[16] = probe aInhba binding on compound microarray – biochemical, small-molecule microarray, 635/667 nm fluorescence, primary screen (AID 1148); conditions: higher = more signal;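 also: score merges 667nm spot fluorescence with signal-to-noise for antibody binding to printed compounds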
Torsin-1A (Homo sapiens) [17] = target: Torsin-1A (Homo sapiens) (UniProt O14656); assay: TOR1A wild-type binding on microarray – cell lysate, small-molecule microarray, lysate, 635/667 nm, primary screen (AID 1149); conditions: COS7 hTOR1A-WT lysate, 635 nm fluorescence, higher = more signal
Torsin-1A (Homo sapiens) [18] = target: Torsin-1A (Homo sapiens) (UniProt O14656); assay: torsin A mutant lysate binding on microarrays – cell lysate, small-molecule microarray, COS7 lysate, 635/667 nm fluorescence, primary screen (AID 1150); conditions: COS7 hTOR1A mutant lysate, 635 nm fluorescence, higher = more signal;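 also: score pools 667 nm emission and signal to noise measuring lysate protein binding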
[19] = tested on: Sonic hedgehog protein (Shh); assay: Sonic hedgehog microarray binding compounds – biochemical, small-molecule microarray, 635/667 nm fluorescence, primary screen (AID 1151); conditions: 635 nm fluorescence, higher = more signal;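 also: Shh protein binding to compounds spotted on small-molecule microarray slides; score combines spot fluorescence intensity with signal-to-noise across triplicate slides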

Sequence of Torsin-1A (Homo sapiens) (O14656 whole entry, looked up): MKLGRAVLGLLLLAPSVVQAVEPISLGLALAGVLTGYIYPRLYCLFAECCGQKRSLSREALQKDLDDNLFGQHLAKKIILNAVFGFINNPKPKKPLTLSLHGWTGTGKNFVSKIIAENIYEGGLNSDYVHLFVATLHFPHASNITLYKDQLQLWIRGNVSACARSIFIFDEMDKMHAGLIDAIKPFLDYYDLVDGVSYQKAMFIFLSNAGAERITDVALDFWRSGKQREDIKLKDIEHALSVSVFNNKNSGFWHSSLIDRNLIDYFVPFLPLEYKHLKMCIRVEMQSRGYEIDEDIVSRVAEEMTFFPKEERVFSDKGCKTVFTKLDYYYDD
Sequence of Streptavidin (Streptomyces avidinii) (P22629 whole entry, looked up): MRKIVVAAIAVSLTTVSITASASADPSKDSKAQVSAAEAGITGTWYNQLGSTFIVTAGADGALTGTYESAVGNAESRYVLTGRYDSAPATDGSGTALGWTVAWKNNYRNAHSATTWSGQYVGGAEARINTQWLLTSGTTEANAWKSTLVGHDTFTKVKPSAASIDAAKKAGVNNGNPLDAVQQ
Sequence of Luciferin 4-monooxygenase (Photinus pyralis) (P08659 whole entry, looked up): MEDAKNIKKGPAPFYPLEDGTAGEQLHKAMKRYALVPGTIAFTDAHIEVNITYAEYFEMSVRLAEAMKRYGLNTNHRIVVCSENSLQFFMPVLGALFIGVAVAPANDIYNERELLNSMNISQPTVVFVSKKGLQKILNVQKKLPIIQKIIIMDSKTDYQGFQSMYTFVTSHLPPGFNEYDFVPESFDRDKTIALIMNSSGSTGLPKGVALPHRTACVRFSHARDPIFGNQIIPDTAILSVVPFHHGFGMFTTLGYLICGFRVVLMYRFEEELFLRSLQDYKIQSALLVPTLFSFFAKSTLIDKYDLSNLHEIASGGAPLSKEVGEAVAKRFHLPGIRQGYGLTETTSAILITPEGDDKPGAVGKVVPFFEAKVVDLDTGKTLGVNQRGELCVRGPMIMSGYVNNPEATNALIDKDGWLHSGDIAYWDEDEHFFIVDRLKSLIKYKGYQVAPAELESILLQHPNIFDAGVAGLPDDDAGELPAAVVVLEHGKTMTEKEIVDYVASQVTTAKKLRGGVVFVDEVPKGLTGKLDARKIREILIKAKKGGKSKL
Sequence of Follistatin (Homo sapiens) (P19883 whole entry, looked up): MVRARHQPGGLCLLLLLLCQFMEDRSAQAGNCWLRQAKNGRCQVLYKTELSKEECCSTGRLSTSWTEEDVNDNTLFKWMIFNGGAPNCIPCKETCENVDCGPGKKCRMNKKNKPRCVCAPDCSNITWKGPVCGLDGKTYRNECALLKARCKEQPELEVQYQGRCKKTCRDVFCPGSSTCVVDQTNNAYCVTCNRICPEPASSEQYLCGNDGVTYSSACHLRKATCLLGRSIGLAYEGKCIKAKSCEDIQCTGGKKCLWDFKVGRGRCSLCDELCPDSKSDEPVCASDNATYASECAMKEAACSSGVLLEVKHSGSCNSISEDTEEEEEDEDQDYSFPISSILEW
Sequence of Focal adhesion kinase 1 (Homo sapiens) (Q05397 whole entry, looked up): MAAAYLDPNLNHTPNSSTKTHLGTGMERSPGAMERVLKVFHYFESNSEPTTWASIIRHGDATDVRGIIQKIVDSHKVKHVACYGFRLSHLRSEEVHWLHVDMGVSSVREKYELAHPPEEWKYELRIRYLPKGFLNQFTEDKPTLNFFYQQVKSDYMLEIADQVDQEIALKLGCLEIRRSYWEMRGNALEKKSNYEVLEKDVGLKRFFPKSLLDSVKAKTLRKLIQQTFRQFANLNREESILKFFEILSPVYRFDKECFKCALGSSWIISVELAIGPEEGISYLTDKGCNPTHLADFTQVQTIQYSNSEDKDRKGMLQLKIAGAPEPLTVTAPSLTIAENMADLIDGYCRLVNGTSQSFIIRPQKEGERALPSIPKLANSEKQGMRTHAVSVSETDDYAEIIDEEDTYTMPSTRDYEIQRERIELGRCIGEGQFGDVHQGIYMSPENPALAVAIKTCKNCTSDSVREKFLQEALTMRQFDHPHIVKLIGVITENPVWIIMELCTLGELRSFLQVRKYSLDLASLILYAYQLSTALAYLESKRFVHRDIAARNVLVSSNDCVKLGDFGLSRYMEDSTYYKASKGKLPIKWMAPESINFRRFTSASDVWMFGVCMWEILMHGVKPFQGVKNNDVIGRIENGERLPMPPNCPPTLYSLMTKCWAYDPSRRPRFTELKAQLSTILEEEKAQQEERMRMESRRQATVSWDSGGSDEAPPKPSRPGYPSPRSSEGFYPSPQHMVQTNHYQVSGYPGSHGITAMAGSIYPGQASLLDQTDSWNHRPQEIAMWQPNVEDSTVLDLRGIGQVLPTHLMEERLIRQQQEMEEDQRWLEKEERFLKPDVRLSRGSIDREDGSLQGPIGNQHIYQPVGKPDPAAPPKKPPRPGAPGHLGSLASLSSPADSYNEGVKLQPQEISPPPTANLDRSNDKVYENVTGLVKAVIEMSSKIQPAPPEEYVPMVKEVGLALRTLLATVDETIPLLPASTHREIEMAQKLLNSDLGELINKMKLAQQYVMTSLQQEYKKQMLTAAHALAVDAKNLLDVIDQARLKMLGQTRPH
Sequence of Fibroblast growth factor 2 (Homo sapiens) (P09038 whole entry, looked up): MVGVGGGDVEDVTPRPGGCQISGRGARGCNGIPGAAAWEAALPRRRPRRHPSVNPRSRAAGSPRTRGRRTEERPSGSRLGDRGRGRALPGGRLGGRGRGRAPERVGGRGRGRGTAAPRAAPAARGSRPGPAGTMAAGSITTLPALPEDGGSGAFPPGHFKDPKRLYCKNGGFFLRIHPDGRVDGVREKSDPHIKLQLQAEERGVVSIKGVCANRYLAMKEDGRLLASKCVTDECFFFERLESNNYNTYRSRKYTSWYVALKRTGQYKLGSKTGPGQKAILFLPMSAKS

SMILES	composite z-score [1]	composite z-score [2]	composite z-score [3]	composite z-score [4]	composite z-score [5]	composite z-score [6]	z-score [7]	composite z-score (Lefty1)	composite z-score [8]	z-score [9]	composite z-score [10]	z-score [11]	z-score [12]	z-score [13]	z-score [14]	composite z-score [15]	composite z-score [16]	composite z-score (Torsin-1A (Homo sapiens) [17])	composite z-score (Torsin-1A (Homo sapiens) [18])	composite z-score [19]
CC(=CC1CCCCC1)[C@@H](NC(=O)c1ccc(C(F)(F)F)cc1)c1ccc(-c2ccccc2)cc1	-0.453	-0.753	-0.708	-0.134	-0.136	-0.58	-0.269	-0.795	0.165	1.25 (inactive)	-0.239	-0.992 (inactive)	-0.019 (inactive)	0.587 (inactive)	0.618 (inactive)	1.03	0.105	-0.514	-0.336	-0.129
Cc1ccc(S[C@]2(C(=O)NCc3ccccc3)CC(=O)N(Cc3ccccc3)[C@@H]2c2ccc(CO)cc2)cc1	3.05	0.0804	0.691	-0.909	-0.211	-0.524	0.561	-1.33	-0.425	-0.627 (inactive)	-0.202	-0.618 (inactive)	0.395 (inactive)	-0.735 (inactive)	-0.26 (inactive)	-0.926	-0.0719	-0.499	0.248	-0.242
COCCOC(=O)N1C(=O)[C@@]2(c3cc(C#CCNC(N)=O)ccc31)[C@H](c1ccc(OCCO)cc1)N1[C@H](c3ccccc3)[C@H](c3ccccc3)OC(=O)[C@H]1[C@@H]2C(=O)N1CCc2cc(OC)c(OC)cc2C1	0.276	0.665	0.145	0.531	1.38	1.2	-1.41	0.658	0.848	-0.702 (inactive)	0.426	-0.0916 (inactive)	-1.59 (inactive)	-0.471 (inactive)	-0.644 (inactive)	0.175	-0.0136	0.0053	-0.193	0.815
NC(=O)NCC#Cc1ccc2c(c1)[C@]1(C(=O)N2)[C@H](C(=O)N2CCCCCCC2)[C@H]2C(=O)O[C@H](c3ccccc3)[C@H](c3ccccc3)N2[C@@H]1c1ccc(OCCO)cc1	-0.132	1.14	0.773	0.909	1.47	0.649	-1.62	1.25	1.36	-0.551 (inactive)	0.683	-0.416 (inactive)	-0.0789 (inactive)	0.619 (inactive)	0.0646 (inactive)	2.11	0.563	0.92	0.304	0.679
COc1ccc(C#Cc2ccc3c(c2)[C@]2(C(=O)N3)[C@H](C(=O)NC[C@H](O)c3ccccc3)[C@H]3C(=O)O[C@H](c4ccccc4)[C@H](c4ccccc4)N3[C@@H]2c2ccccc2OCCO)cc1	1.05	1.19	0.686	0.844	1.09	0.604	-1.79	1.42	0.855	-0.361 (inactive)	0.0762	-5.79 (inactive)	-0.494 (inactive)	-0.463 (inactive)	-0.336 (inactive)	0.924	0.421	0.123	0.535	1.68
